# “And” between values parts separate entries of the source, which are not always exact repeats. Equal entries are not always repeated. Some structures have more than one record in an assay (separate samples or runs), and their calls can disagree. The source made the active and inactive calls. How the source made its calls: active means hit-call score of the fitted dose curve at least 0.9, where 1 is the maximum; inactive means score below 0.9.
# Assay: ATG_PXRE_CIS: Attagene CIS-FACTORIAL HepG2 Assay for human Pregnane X Receptor Element (PXRE) (AID 2282957)
# Details: HepG2 Attagene CIS-FACTORIAL PXRE reporter, mRNA; actives raise or lower the signal
# Procedure: ATG_CIS is a cell-based, multiplexed-readout assay that uses HepG2, a human liver cell line, with measurements taken at 24 hours after chemical dosing in a 24-well plate.ATG_PXRE_CIS is one of 52 assay component(s) measured or calculated from the ATG_CIS assay. It is designed to make measurements of mRNA induction, a form of inducible reporter, as detected with fluorescence intensity signals by Reverse transcription polymerase chain reaction (RT-PCR) and Capillary electrophoresis technology.Data from the assay component ATG_PXRE_CIS was analyzed into 1 assay endpoint. This assay endpoint, ATG_PXRE_CIS, was analyzed with bidirectional fitting relative to DMSO as the negative control and baseline of activity. Using a type of inducible reporter, measures of mRNA for gain or loss-of-signal activity can be used to understand the reporter gene at the transcription factor-level as they relate to the gene NR1I2. Furthermore, this assay endpoint can be referred to as a primary readout, because this assay has produced multiple assay endpoints where this one serves a reporter gene function. To generalize the intended target to other relatable targets, this assay endpoint is annotated to the nuclear receptor intended target family, where the subfamily is non-steroidal.
# Human liver HepG2 cells are transiently transfected with multiple reporter transcription units (MRTUs) in 6-well plates using FuGene 6 reagent (Roche; 3 ml FuGene/1 mg DNA). The MRTU constructs are regulated by a cis-regulating element (promoter). […] A major difference between the CIS and TRANS system is that in CIS activities of endogenous TFs are measured, whereas the TRANS assay evaluates changes in activities of exogenous, chimeric NR-Gal4 proteins. […] At the end of 24 hour incubation, total RNA was isolated using TriZol reagent (Invitrogen). The isolated RNA is then reverse-transcribed using oligo(dT) primer and Mo-MLV reverse transcriptase (Invitrogen) with DNAse I (Ambion) treatment for 30 min. The one-tenth of the produced cDNA was amplified by PCR using Taq DNA polymerase (Invitrogen) and two reporter sequence-specific primers. The PCR products were fluorescently labeled by primer extension with 6-arboxyfluorescein (6-FAM) 5'-labeled reporter sequence-specific primer (2 min at 95 C, 20 s at 68 C and 10 min at 72 C) and these products were digested with 5U of HpaI (New England Biolabs) for 2h at 37 C. The fragments were purified using Qiaquick PCR columns (Qiagen), analyzed on an ABI 3130xL genetic analyzer (Applied Biosystems) with peak positions identified by using a set of X-rhodamine (ROX)-labeled MapMarker1000 molecular weight standards (BioVentures). The raw capillary electrophoresis data was processed using Attagraph software (Attagene).
Compound,AC50,outcome
Nc1cc(Cl)c(-c2cc(Cl)c(N)cc2Cl)cc1Cl,2.97 µM (active),
Nc1ccn([C@@H]2O[C@H](CO)[C@@H](O)C2O)c(=O)n1 (stereo not given in full),,inactive
C=CC(F)(F)C(F)(F)C(F)(F)C(F)(F)F,,inactive
O=C(O)CN(CCCN(CC(=O)O)CC(=O)O)CC(=O)O,,inactive
O=C(c1cc(O)c(O)c(O)c1)c1ccc(O)c(O)c1O,,inactive
CCC(=O)C=Cc1ccc(OC)cc1,26.9 µM (active),
FC(F)(F)C(F)(F)C(F)(F)C(F)(F)I,,inactive
Cc1ccc(S(=O)(=O)O)cc1,26.3 µM (active),inactive
C=COC(=O)C(C)(C)CCCCCC,27.9 µM (active),
CS(=O)(=O)c1ccc([C@@H](CC2CCCC2)C(=O)Nc2cnccn2)cc1Cl,1.91 µM (active),
C[C@]12CC[C@@H]3c4ccc(O)cc4CC[C@H]3[C@@H]1CC[C@@H]2OC(=O)CCC1CCCC1,3.89 µM (active),
CCc1cccc(CC)c1N(COC)C(=O)CS(=O)(=O)O,3.8 µM (active),
Cc1ccccc1C(OCCN(C)C)c1ccccc1 (stereo not given),27 µM (active),inactive
O=C(C=C(O)C(F)(F)F)C(F)(F)F,99 µM (active),
C=CC(=O)OCCN(CC)CC,66.9 µM (active),
Cc1[nH]nc2c1N=C(c1ccccc1Cl)c1cc([N+](=O)[O-])ccc1N2,3.76 µM (active),
O=C1c2ccccc2C(=O)c2c(O)c(O)cc(O)c21,26.6 µM (active),
O=CC(F)(F)C(F)(F)C(F)(F)F,,inactive
C=Cc1ccc(O)c(OC)c1,26.6 µM (active),

Compound,AC50,outcome
CCCCCCCC(OC)OC,,inactive
Oc1c(Cl)cc(Cl)cc1Sc1cc(Cl)cc(Cl)c1O,3.03 µM (active),
Cc1ccccc1OCC(=O)O,,inactive
Clc1ccc2c(Cl)ccnc2c1,,inactive
O=C(O)C(=O)O,,inactive
Brc1ccc(Oc2ccc(Br)cc2Br)cc1,,inactive
O=C(F)C(F)(F)C(F)(F)C(F)(F)C(F)F,,inactive
FC(F)(F)C1(F)C(F)(F)C(F)(F)C(F)(F)C(F)(C(F)(F)F)C1(F)F (stereo not given),,inactive
Brc1cc(Br)c(Oc2c(Br)cc(Br)c(Br)c2Br)cc1Br,,inactive
CC(C)(c1ccc(Oc2ccc(N)cc2)cc1)c1ccc(Oc2ccc(N)cc2)cc1,2.01 µM (active),
COc1cc([N+](=O)[O-])ccc1N,,inactive
FC(F)(F)C1(F)C(F)(F)C(F)(F)C(F)(F)C1(F)F,,inactive
O=c1cc(-c2ccccc2)oc2ccc3ccccc3c12,1.08 µM (active) and 2.24 µM (active),
CC(O)COc1ccccc1 (stereo not given),59.5 µM (active),inactive
CCCCc1oc2ccccc2c1C(=O)c1cc(I)c(OCCN(CC)CC)c(I)c1,1.44 µM (active),
CCCCCc1ccc(O)cc1,33.4 µM (active),
COC(=O)C(F)(F)C(F)(F)C(F)(F)C(F)(F)C(F)(F)F,,inactive
c1cc[nH]c1,,inactive

# From PubChem BioAssay (EPA / NIEHS)
